# Measured values: the supplement of paper PMC3334620
# The full ranking holds about 33,000 sequences; the median of “E-score (-0.5 to 0.5)” is about -0.012, and the highest 2% start at about 0.29. Many of the other results were omitted from the sample, so the highest values are more common in it than they were.
# Target: T1, Ybr033w (UniProt P38073)
# T1 sequence: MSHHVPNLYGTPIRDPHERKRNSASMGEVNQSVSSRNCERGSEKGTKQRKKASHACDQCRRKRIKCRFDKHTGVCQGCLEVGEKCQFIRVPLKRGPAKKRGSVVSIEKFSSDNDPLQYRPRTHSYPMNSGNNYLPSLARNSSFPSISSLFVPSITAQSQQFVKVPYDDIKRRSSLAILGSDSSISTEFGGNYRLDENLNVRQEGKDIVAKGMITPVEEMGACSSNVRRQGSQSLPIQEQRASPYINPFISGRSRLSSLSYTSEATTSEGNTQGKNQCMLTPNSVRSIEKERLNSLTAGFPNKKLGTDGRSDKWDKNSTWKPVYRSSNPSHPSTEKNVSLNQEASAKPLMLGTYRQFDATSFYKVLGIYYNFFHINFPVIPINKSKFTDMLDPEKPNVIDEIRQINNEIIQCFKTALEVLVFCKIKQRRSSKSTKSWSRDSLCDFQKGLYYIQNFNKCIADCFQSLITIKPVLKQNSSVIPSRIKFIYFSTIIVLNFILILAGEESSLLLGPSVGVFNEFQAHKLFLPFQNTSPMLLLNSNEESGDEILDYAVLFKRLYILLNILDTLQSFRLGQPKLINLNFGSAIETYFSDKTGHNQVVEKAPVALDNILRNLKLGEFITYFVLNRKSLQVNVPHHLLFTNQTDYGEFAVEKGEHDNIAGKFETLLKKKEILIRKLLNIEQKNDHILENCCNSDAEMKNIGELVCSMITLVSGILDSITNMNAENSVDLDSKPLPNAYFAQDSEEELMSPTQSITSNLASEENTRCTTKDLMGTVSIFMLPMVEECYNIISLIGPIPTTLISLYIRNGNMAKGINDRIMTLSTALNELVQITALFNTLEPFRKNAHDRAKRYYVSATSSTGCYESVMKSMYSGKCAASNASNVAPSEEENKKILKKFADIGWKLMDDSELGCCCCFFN
# Experiment: PBM E-score (8-mer binding enrichment) (E-score (-0.5 to 0.5)); higher = stronger / more preferred TF binding
# Settings: protein concentration: 200 nM; construct: GST-full length
# Method: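 Universal 'all 10-mer' protein binding microarrays (Agilent AMADID 015681) probed with GST-tagged S. cerevisiae TFs (full-length or DBD) made by in vitro transcription/translation (PURExpress), about 100-200 nM. Bound TF was detected with fluorescent anti-GST. Each ungapped 8-mer (which stands for itself and its reverse complement) is scored by the PBM enrichment score (E-score), a modified Wilcoxon-Mann-Whitney statistic from -0.5 to +0.5, computed with the Universal PBM Analysis Suite. Scale: above 0.35 generally sequence-specific binding.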
row,Sequence,PBM E-score
1,TCCTCGAA,0.126
2,CTTAATAC,0.136
3,ATAGTAAA,0.277
4,GGAAAATA,0.414
5,ACCTTGAA,0.102
6,ACTTGTTC,0.25
7,GGCTGTCA,-0.0424
8,TAATATAA,0.379
9,CATAACGG,0.0155
10,TGGAGAAA,0.133
11,AATTTCGA,0.0715
12,TCCATACA,0.0807
13,CCGAAATC,0.0136
14,AAAAAAGC,0.171
15,AAATTATC,0.418
16,GTAATAAA,0.198
17,ATTAACCG,0.295
18,GATATATC,0.226
19,ACACCTGA,-0.0619
20,CCTAGGAC,-0.087
21,AAAGCTTC,-0.0172
22,AAATCGAC,0.142
23,CACTCTTA,0.0582
24,CGAATAAC,0.07
25,ATTAATCG,0.166

row,Sequence,PBM E-score
1,GAATTTCC,0.343
2,AAGCAAAA,0.13
3,AAATTATG,0.227
4,AAAAATGA,0.233
5,TATAGGAA,0.232
6,ATGACAAT,0.293
7,GAAAGCCA,-0.136
8,CAAACTTA,0.191
9,TAATAGTA,0.297
10,CAGTAATA,0.317
11,ACAGTCGT,-0.164
12,AAAGCAAT,0.16
13,ATTAATGC,0.22
14,AATATGAG,0.245
15,ATCGAGCG,-0.089
16,TAATTTAA,0.343
17,AATTACTA,0.234
18,AATTATTG,0.274
19,TATCCAGA,0.158
20,ATTTTACC,0.362
21,GTGTGTGA,0.0756
22,AAAATTTG,0.263
23,GTTCAGCA,-0.0295
24,CATATCAG,0.0658
25,TAATTCTA,0.288

row,Sequence,PBM E-score
1,GAATTAAC,0.249
2,GGTGGAAA,-0.00937
3,AGCGTTGC,-0.0711
4,ATATCTTC,0.218
5,GGGGGAAA,-0.124
6,TCGAATAA,0.193
7,AGTTGTTC,0.337
8,GTGCGCAC,0.0505
9,AAACAATA,0.196
10,CTATCTGC,-0.0829
11,CAATTTTA,0.217
12,CAGGAACA,0.401
13,ACGCGACT,-0.174
14,ACAAGTTA,0.185
15,CAGCGAAC,0.0498
16,AGTCCAAC,-0.12
17,CTCCGGAA,0.22
18,CGGAGAAA,0.39
19,AAAATATT,0.364
20,CAGATATG,-0.0501
21,ATAAACAC,0.241
22,ACTTACCC,0.114
23,ACACTGGG,-0.161
24,AATTATCT,0.264
25,GGGTGAAA,0.0993

row,Sequence,PBM E-score
1,CATTAAAC,0.13
2,ATATATTG,0.14
3,CACAAATG,0.0361
4,CGAATCGC,-0.0798
5,ACTCAGAA,0.11
6,TAAATAGA,0.0889
7,AACTATAC,0.151
8,CTTAATGA,-0.0192
9,AAAATAAT,0.319
10,AAGAGTAT,0.00192
11,GCGCTCTA,-0.159
12,TCAAGAAA,0.291
13,GATCTATA,0.157
14,ATGGTCAA,0.198
15,AGCAGTCC,-0.182
16,AGGATCAA,0.317
17,CAAAGTAA,0.186
18,CCTAAATC,0.0625
19,AGTTAAAA,0.298
20,AATTTTCT,0.145
21,AAAGCTTG,0.147
22,GGAAGAAC,0.461
23,CATTATCC,0.224
24,AATACAAG,0.252
25,CAAAATTC,0.308

row,Sequence,PBM E-score
1,GAATATCA,0.259
2,AAGCGCAG,0.127
3,CCGGAACC,-0.16
4,TATTTGAA,0.255
5,ACGGAATG,-0.153
6,ATTAAATA,0.33
7,GCAGTCCA,-0.029
8,ATTAATAG,0.373
9,ATGCTTCA,0.0658
10,CTATATTA,0.284
11,ACTGCCAT,0.00233
12,CTGGAATA,0.355
13,AGCCACCA,0.0237
14,CTAGACAA,-0.0833
15,CCACTACC,-0.149
16,AGGATCAC,-0.0786
17,ACATCGGG,-0.0939
18,CTTGAAAA,0.207
19,CTATTTTC,0.284
20,GCGTTCAC,-0.0913
21,CAACGATA,0.187
22,TGTATTAA,0.272
23,AAAATACA,0.254
24,AGTTGGAA,0.124
25,TGAAAAAA,0.246

row,Sequence,PBM E-score
1,CATTTATC,0.278
2,AATTGATA,0.255
3,ATAGTGGA,0.0933
4,CGACGTAG,-0.223
5,ATGAACTA,0.303
6,GAAGCGCC,-0.0866
7,AGATTATG,0.148
8,AAATATAC,0.312
9,AAACTACG,0.0517
10,TTGATAAA,0.368
11,AGAATTTC,0.0968
12,GGATCAAA,0.367
13,GTGCTGGA,-0.0549
14,ATTTCTCA,0.192
15,TGAAGGAA,0.211
16,AACCTGCC,-0.0858
17,GATACAAA,0.277
18,AATCTAGT,0.214
19,ACCATCTA,0.0217
20,AGCTGCCG,-0.115
21,ATACGTGC,-0.058
22,ATAAGGAT,0.297
23,CGGAAATC,0.067
24,AGGCGAGC,-0.174
25,TCTCCAGA,-0.189

row,Sequence,PBM E-score
1,CCATATTA,0.146
2,ACAATTAA,0.302
3,ATTTTTTC,0.316
4,GCTTAACA,0.0687
5,ATAGTAAT,0.346
6,ACTCTTCC,-0.0223
7,ATGAACAC,0.0659
8,TAATCTAA,0.236
9,TGCTACAA,0.161
10,ATAGCTTG,-0.0519
11,AGAAATAC,0.104
12,AGTTTATC,0.363
13,GATATTTA,0.338
14,AATCAATA,0.334
15,ATGATTCA,0.127
16,ATTAACAG,0.0928
17,AGAATAAC,0.141
18,CGACTGCA,-0.126
19,CGGAGGGA,-0.057
20,ATTAATTG,0.268
21,GGCGACCC,-0.301
22,ATATTTAA,0.372
